# Pf growth 48h = P. falciparum growth inhibition at 48 hours (one generation); P. falciparum luciferase growth in erythrocytes, 48 h; Potency, µM (titrated, usually from 28.7 µM), for inactives: at the top dose activity change, negative = inhibition, most hits filed as inhibitors; hit rate 5.9% among 310,000
#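 Parasite viability was followed by luminescence of a genomically integrated firefly luciferase. Cultures held 0.1% parasitemia at 2% hematocrit (final), incubated under 5% CO2 at 37 C.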
# VACV Venus inh = vaccinia inhibition (Venus reporter); Vaccinia virus Venus reporter expression, fluorescence; Potency, µM (top dose mostly 36.5 µM), for inactives: at the highest dose activity change, negative = inhibition, hits mostly inhibitors; hit rate 0.46% among 330,000; AID 720580; calls by dose curve; tested in A549 cells; also: nearly all actives have a fitted effect of over 30% in size
# VACV mCherry inh = inhibitors of vaccinia virus infection (mCherry reporter signal). Potency, µM (top dose mostly 36.5 µM), inactives show top-dose activity change, negative = inhibition, most hits filed as inhibitors. hit rate 0.63% among 310,000. Vaccinia virus mCherry reporter infection, fluorescence; calls by dose curve; tested in A549 cells; also: nearly all actives have a fitted effect of over 35% in size
# AMA1-RON2 inh = AMA1-RON2 (P. falciparum) interaction inhibition; hit rate 0.2% among 360,000; Potency, µM (series often up to 58.2 µM), for the others: top-dose activity change, negative = inhibition, most hits filed as inhibitors; AlphaScreen AMA1-biotinylated RON2 peptide binding;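 also: 0% = vehicle wells and -100% = peptide control; nearly all actives have a fitted effect of over 45% in size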
#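 AMA1 (3D7) with his tag at 25 nM final met compounds first, then biotinylated RON2 peptide at 25 nM; detection used donor plus acceptor beads, 10 µg/mL apiece, read by AlphaScreen after 30 min at room temperature.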
# Pf growth 96h = P. falciparum growth inhibition at 96 hour, primary screen for plastid delayed-death inhibitors; P. falciparum luciferase reporter growth, 96 h; Potency, µM (doses to about 28.7 µM), without a hit: top-dose activity change, negative = inhibition, actives largely listed as inhibitors; hit rate 6.9% among 320,000; AID 504834
#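 Parasite growth measured via integrated firefly luciferase reporter in P. falciparum. Infected erythrocytes at 2% hematocrit, 0.05% parasitemia final were treated 96 hours at 37 C under 5% CO2, and luminescence was read.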
# Starred values were filed as active, the others as inactive; i = inactive; ? = inconclusive; . = not tested or not shown; [ ] = another dose, or the depositor's remark. Sampled rows, rich in hits. Any-hit rate of the full collection: about 8.7%. Unless noted, calls follow the shape of the dose curve; as a rule, active = well fitted curve in the direction sought with a large enough effect; inconclusive = small, poorly fitted or top-dose-only effect, or another doubt; inactive = no such curve, though single readings can be large; an effect the other way counts as inactive or inconclusive. Unless noted, % is scaled to controls: 0 for no effect and ±100 for the full control effect; potency is read from the fitted curve at half-maximal effect.
SMILES,Pf growth 48h,VACV Venus inh,VACV mCherry inh,AMA1-RON2 inh,Pf growth 96h
CCc1ccc(S(=O)(=O)/N=C2\C=C(Nc3cccc(C(=O)O)c3)C(=O)c3ccccc32)cc1,1.7µM*,-16%,?,?,-14%
CC1Cc2ccccc2N1S(=O)(=O)c1cccc(C(=O)N2CCCCC2)c1 (stereo not drawn),0%,?,i,-4%,7%
COc1cccc(CNc2ccc(N3CCCCC3)cc2)c1OC,0.52µM*,32%,.,35µM*,-18%
CCN(CC)CCC(c1ccc(N(C)C)cc1)c1c(OC)cc(OC)c2ccc(=O)oc12 (stereo not drawn),12µM*,-11%,?,?,?
Cc1ccc(OCC(=O)Nc2ccc3nc(SCc4ccccc4)sc3c2)cc1,.,-13%,-14%,.,.
O=C(NCCCC(NC(=O)OCc1ccccc1)C(=O)O)OCc1ccccc1 (stereo not drawn),4%,.,.,0%,6.6µM*
COc1ccc(S(=O)(=O)Nc2cccc3ccc(O)cc23)cc1,.,-30%,?,12%,.
O=C(c1ccc(C(F)(F)F)cc1)N1CCC(=O)N(C(COCc2ccc(C(F)(F)F)cc2)Cc2ccccc2)CC1 (stereo not drawn),?,?,i,1%,9.3µM*
Cc1cccc(N(CC(=O)NCCSc2ccc(Cl)cc2)S(C)(=O)=O)c1C,.,-21%,-25%,.,.
CCN(CC)c1ccc(/C=C(/C#N)c2nc3ccc(C)cc3[nH]2)c(OC(C)C)c1,?,44%,-25%,17%,10µM*
O=[N+]([O-])c1cc(-c2ccc(/C=N\n3cnnc3)o2)cc([N+](=O)[O-])c1,7.4µM*,-4%,-1%,-14%,?
Cc1[nH]c2ccc(F)cc2c1CCN(Cc1cccnc1)C(=S)Nc1cccc(F)c1,13µM*,-26%,-17%,6%,?
Cc1ccc(NC(=O)c2ccc(=O)n(CC(=O)Nc3cc(C)cc(C)c3)n2)cc1,.,-6%,-14%,.,.
COc1cc(C)ccc1OCC(=O)OCC(=O)c1[nH]c(C)c(C(C)=O)c1C,.,0%,-2%,-2%,.
O=C(NC1CCCc2ccccc21)c1cn2ccccc2n1 (stereo not drawn),8%,.,.,0%,1%
CCOC(=O)c1cnc(-c2ccccc2)nc1Oc1ccc(OC)cc1,8.3µM*,-12%,i,17%,5.2µM*
CCOC(=O)C1=C(C)NC(C)=C(C(=O)OCC)C1C(=O)OCC(=O)N1CCc2ccccc21,10µM*,.,.,3%,.
COc1ccc(CNC(=O)C2(CC3CC(c4ccccc4)=NO3)CCN(C(=O)OC(C)(C)C)CC2)cc1 (stereo not drawn),.,-5%,13%,-1%,.
COc1ccc(S(=O)(=O)Nc2cc(Sc3ncn[nH]3)c(O)c3ccccc23)cc1,.,.,.,.,2.9µM*
COc1cc(/C=C/C(=O)OCc2cn3cc(Cl)ccc3n2)ccc1O,10µM*,.,.,2%,?
CC(=O)c1ccc(NC(=O)c2cc3c(=O)oc4ccc(C)cc4c3s2)cc1,.,2%,-2%,.,.
COc1ccc(Cl)cc1NC(=O)C1CCCN(S(=O)(=O)c2ccc3c(c2)CCCC(=O)N3)C1 (stereo not drawn),.,-9%,-19%,.,.
O=C(c1ccccc1)[C@@H]1[C@@H]2C(=O)N(c3ccc(F)cc3)C(=O)[C@@H]2C2CCCN21 (stereo partly drawn),-6%,.,.,-28%,-8%
COc1ccc(C(=O)Nc2ccc3ccccc3c2)cc1OC,116%,-10%,-13%,-3%,61%
COc1ccc(Nc2nc(OC)nc(N3CCN(c4ccc(OC)cc4)CC3)n2)cc1,9.3µM*,.,.,-2%,?
SMILES,Pf growth 48h,VACV Venus inh,VACV mCherry inh,AMA1-RON2 inh,Pf growth 96h
Cc1ncc2c(c1CNC(=O)c1ccccc1F)CCN(C(=O)c1[nH]c3ccc(Cl)cc3c1C)C2,.,-3%,1%,.,.
NC(=O)c1cc(S(=O)(=O)N2CCN(c3cccc(C(F)(F)F)c3)CC2)cs1,.,-7%,-9%,.,.
Clc1ccc[n+](CCCCC[n+]2cccc(Cl)c2)c1,.,-8%,-15%,.,.
Cc1ccccc1CSc1nc(-c2cccc(F)c2)nc2c1Cc1c(CO)cnc(C)c1O2,.,-8%,-8%,.,.
CCC1Sc2ccc(S(=O)(=O)N3CCN(c4ccccc4)CC3)cc2NC1=O (stereo not drawn),?,0%[7.34 µM],-7%[7.34 µM],-4%,10µM*
CCn1c(COc2ccccc2)nc2ccccc21,-19%,-19%,?,15%,484%
O=C(N/N=C/c1ccccn1)c1cc(-c2ccccc2)nc2ccccc12,?,.,.,78%,13µM*
CCN(CC)S(=O)(=O)c1ccc(C(=O)NCCCN=C2NS(=O)(=O)c3ccccc32)cc1,?,-4%,-4%,-14%,8.3µM*

# High-throughput results from PubChem BioAssay.
